Measured values from PubChem BioAssay AID504332 (National Center for Advancing Translational Sciences (NCATS), 2011).
The whole screen tested about 350,000 compounds, of which about 31,000 (8.9%) were called active. Roughly 15% stayed inconclusive and do not appear here. Calls follow the shape of the dose curve; as a rule, active = well fitted inhibition curve with a large enough effect; inconclusive = small, poorly fitted or top-dose-only effect; inactive = no such curve, though single readings can be large or run the other way. Many of the other results were omitted from the sample, so actives are more common in it than they were.

The compounds below were run against Histone-lysine N-methyltransferase EHMT2 (Homo sapiens) (UniProt Q96KQ7) (assay: qHTS Assay for Inhibitors of Histone Lysine Methyltransferase G9a). Conditions: G9a H3K9 monomethylation, AlphaScreen, 2 h; series mostly up to 59 µM; activity, negative = inhibition: at the top concentration.
Outline: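 AlphaScreen read-out: biotin-H3K9 peptide (500 nM) methylation by 20 nM enzyme with 20 uM SAM, 2 h at room temperature after 15 min compound preincubation; anti-monomethyl H3K9 antibody plus donor/acceptor beads, 10 min dark.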
% is scaled to controls: 0 for no effect and ±100 for the full control effect; potency is read from the fitted curve at half-maximal effect.
Also: nearly all actives have a fitted effect of over 75% in size.

Chain of Histone-lysine N-methyltransferase EHMT2 (Homo sapiens) (Q96KQ7 913-1193 limits assumed): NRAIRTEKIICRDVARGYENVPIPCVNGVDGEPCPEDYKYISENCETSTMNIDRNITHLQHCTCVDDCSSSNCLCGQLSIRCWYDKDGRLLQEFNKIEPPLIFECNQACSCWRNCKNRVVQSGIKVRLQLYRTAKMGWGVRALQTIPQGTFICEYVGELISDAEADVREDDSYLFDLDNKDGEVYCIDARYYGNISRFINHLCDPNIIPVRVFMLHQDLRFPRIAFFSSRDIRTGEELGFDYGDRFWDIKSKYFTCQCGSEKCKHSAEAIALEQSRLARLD

Structure (SMILES)	Potency	activity, negative = inhibition
Cc1ccc(N(C)C(=O)C2CCN(S(=O)(=O)c3ccc4c(c3)CCCN4C(=O)C3CCC3)CC2)cc1		-3.25% (inactive)
COc1ccccc1CCC(=O)NNC(=O)c1ccncc1		7.45% [at 102 µM] (inactive)
Cc1cc(=O)[nH]c(SCC(=O)N2c3ccccc3CC2C)n1 (configuration not stated)		-1.7% [at 12.7 µM] (inactive)
Cc1ccc(Oc2c(C(F)(F)F)oc3c(CN4CCCCC4)c(O)ccc3c2=O)cc1		-2.63% (inactive)
S=c1[nH]nc(-c2ccco2)n1/N=C/c1ccccc1	1.58 µM (active)	
Cc1ccc(-c2nn(-c3ccccc3)cc2/C=C2\SC(=S)N(CCCCCC(=O)O)C2=O)o1	3.98 µM (active)	
Cc1ccc(C(=O)OCC(=O)NCc2cc(C)c(O)c(C)c2)cc1S(=O)(=O)N1CCCCC1		5% (inactive)
CSc1ccccc1OCc1cc(C(=O)N2C[C@H]3CC[C@H]2C3)no1		39.3% [at 102 µM] (inactive)
Cc1ccccc1Cn1nc(C)c(NC(=O)c2cc(-c3ccc(F)cc3)on2)c1C		6.83% (inactive)
COc1ccc(CCNc2nc(-c3ccc(F)cc3)cc(C(F)(F)F)n2)cc1OC		24.8% (inactive)
COc1cc([N+](=O)[O-])cc([N+](=O)[O-])c1NC(=O)N1CCOCC1	50.1 µM (active)	
Cc1cc(C)cc(Nc2ncnc3onc(-c4ccc(F)cc4)c23)c1		-3.93% (inactive)
CCOc1cccc(C(=O)Nc2nnc(S(=O)(=O)N(C)c3ccc(C)cc3)s2)c1		5.27% (inactive)
O=C(Nc1ccccc1N1CCCCC1)c1ccc2nccnc2c1		-42% (inactive)
CC1=C(C(=O)OCc2ccc(C)cc2)C(c2c(Cl)cccc2Cl)CC(=O)N1 (configuration not stated)		7.19% (inactive)
COc1ccc(Cl)cc1C(=O)NCC#N		-0.132% [at 12.7 µM] (inactive)
Cc1cc(C#N)c(SCC(N)=O)nc1-c1ccc(F)cc1	12.6 µM (active)	
COc1cccc(C2=CC(=O)C[C@H](c3ccc(F)cc3)C2)c1OC		-9.38% [at 0.501 µM] (inactive)
CC1CC(C)CN(CCOc2cccc3ccccc23)C1 (configuration not stated)		17.4% [at 2.33 µM] (inactive)

Structure (SMILES)	Potency	activity, negative = inhibition
CC1CCN(C(=O)Cn2c(=O)n(-c3ccc(Cl)cc3)c(=O)c3c4c(sc32)CCC4)CC1		-10.8% (inactive)
CC[C@@]12C(=O)N(c3ccccc3)C(=O)N1[C@H](c1ccc(Br)cc1)[C@@H]1C(=O)N(C(C)(C)C)C(=O)[C@@H]12		53.8% [at 2.33 µM] (inactive)
O=C(Nc1cc(-c2ccccc2)nn1-c1ccccc1F)c1ccc([N+](=O)[O-])cc1		-22.8% [at 12.7 µM] (inactive)
COc1cc(/C=N/O)cc(Br)c1OS(=O)(=O)c1ccc(C)cc1		-31.7% (inactive)
CCn1c(=O)c(=O)[nH]c2c(=O)oc3ccc(S(=O)(=O)Nc4ccc(OC)cc4)cc3c21		-14% [at 102 µM] (inactive)
COc1cc(C(=O)NCC(=O)NCCSc2ccc(Br)cc2)cc(OC)c1OC		10% [at 0.501 µM] (inactive)
S=c1[nH]nc(-c2ccc(Cl)cc2)n1CC1CCCO1 (configuration not stated)	7.94 µM (active)	
CCOC(=O)C(=O)Nc1nc(-c2ccccc2)c(CC)s1		8.29% [at 102 µM] (inactive)
Cc1ccccc1CNC(=O)c1cccc(NC(=O)c2nsc3ccccc23)c1		-1.82% (inactive)
CCOC(=O)CSC1=Nc2ccccc2C2=NC(CCC(=O)NCc3ccc(F)cc3)C(=O)N12 (configuration not stated)		3.43% (inactive)
COC(=O)Cc1[nH]n(-c2nc3ccccc3s2)c(=O)c1C(C)=Nc1ccc(OC)cc1	2.82 µM (active)	
Cc1ccc(Nc2nc(-c3ccc(O)cc3O)cs2)nc1	10 µM (active)	
O=C(Nc1cccc(Cl)c1)OCc1ccccn1		-10.1% [at 102 µM] (inactive)
Cc1ccccc1NC(=O)Cn1cc(C(=O)c2cccs2)c2ccccc21		-6.24% (inactive)
CCCCN(C(=O)c1ccc(S(=O)(=O)N2CCOCC2)cc1)C1CCS(=O)(=O)C1 (configuration not stated)		4.15% [at 0.501 µM] (inactive)
CCN(CC(=O)Nc1c(F)cccc1F)C(=O)CN1c2cccc3cccc(c23)S1(=O)=O		5.18% [at 0.501 µM] (inactive)
COc1ccc(-c2nnc(SCC(=O)c3cccs3)o2)c(OC)c1		-1.85% [at 102 µM] (inactive)
COc1ccc(CCNS(=O)(=O)c2cccc([N+](=O)[O-])c2)cc1		-4.51% [at 102 µM] (inactive)
C=CCSc1nc2c(c(=O)[nH]c(=O)n2C)n1Cc1ccccc1		30.7% [at 102 µM] (inactive)

Structure (SMILES)	Potency	activity, negative = inhibition
COc1ccc(OCc2ccc(-c3nc(C#N)c(N4CCN(c5ccccc5)CC4)o3)o2)cc1		-29% (inactive)
COc1ccc(NC(=O)CN(C)C(=O)Cc2coc3cc(C)c(C)cc23)cc1	50.1 µM (active)	
CCCN(C(=O)Cn1cc(S(=O)(=O)N2CCN(c3ccccc3F)CC2)c2ccccc2c1=O)c1cccc(C)c1		-28.5% (inactive)
CN(Cc1ccc(F)cc1)C(=O)COc1ccc2ccccc2c1		21.6% [at 102 µM] (inactive)
CCN(CC)S(=O)(=O)c1ccc(N2CCCC2)c(NS(=O)(=O)c2cccs2)c1	28.2 µM (active)	
CCOC(=O)c1ccc(NC(=O)C2CC(=O)NC(=Nc3ccc(C)c(C)c3)S2)cc1 (configuration not stated)		-67.7% (inactive)
CCc1ccc(CNCc2c(C(=O)O)n(Cc3ccc(F)cc3Cl)c3cc(OC)ccc23)cc1		-2.34% (inactive)
Cc1ccccc1-n1c(=O)c2ccccc2n(Cc2ccc(F)cc2)c1=O		3.97% (inactive)
CCC(=O)c1ccc(OC(=O)/C=C/c2cc(OC)c(OC)c(OC)c2)cc1		10.6% [at 102 µM] (inactive)
COc1ccccc1-n1c(CNC(=O)c2ccccc2)nnc1SCC(=O)Nc1nnc(C)s1		-4.37% [at 102 µM] (inactive)
Cc1ccccc1-c1nnc(SCC(=O)NCc2ccc3c(c2)OCO3)n1C		-10.1% [at 12.7 µM] (inactive)
Cc1cc([N+](=O)[O-])c(N2CCC[C@@H]2C(=O)O)c([N+](=O)[O-])c1		9.82% (inactive)
CCOC(=O)c1ccccc1NC(=O)CCc1c(C)nc2c(c1C)c(=O)n(C)c(=O)n2C		4.26% (inactive)
CN(CCc1ccccn1)C(=O)c1ccc(OC2CCN(Cc3ccccn3)CC2)cc1		24.7% [at 0.501 µM] (inactive)
Cc1ccc(Nc2ccccc2N)cc1		-112% (inactive)
C=Cc1ccc(Cn2c(C(=O)OC)cc3sc(C)cc32)cc1		62.5% (inactive)
CCOC(=O)C1(CCOc2ccccc2)CCN(Cc2ccc(C#CCCO)cc2)CC1		-13.7% [at 102 µM] (inactive)
Nc1nc(SCC(=O)NNc2c(Cl)cc(Cl)cc2Cl)n[nH]1	10 µM (active)	
COc1ccc(Br)cc1/C=N/Nc1ccc(Cl)c(C(=O)O)c1	14.1 µM (active)	
